From PubChem BioAssay (NCI)
The panel holds about 83,000 compounds, 20% with a hit somewhere; the sample as a whole holds those more often.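 In brief: 96-well plates, 48 h treatment, single concentration, percent growth endpoint.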 Unmarked numbers belong to inactive results. Activity calls are given as the source filed them. How the source made its calls: active means growth percent below 10; inactive means the rest.

The compounds below were run on HOP-92 NSCLC (assay: NCI-60 one-dose screen, 48 h (100 = growth as untreated, 0 = no growth, -100 = all killed)). Details: 10 µM unless noted.

**Q.** How did the growth turn out when COc1ccc(/C(=C\c2cc(OC)c(OC)c(OC)c2)C(=O)N2CCNCC2)cc1 was run?
**A.** 94%

**Q.** Which growth does the source give for O=c1c2sc3ncc(Cl)cc3c2nnn1-c1cccc(Cl)c1 here?
**A.** 63.8%

**Q.** F was tested. Which growth did it give?
**A.** -5.03% [6.87 mM] (active)

**Q.** With CC1=C(C(=O)Nc2ccc(F)cc2)C(c2ccc(C)cc2)C2=C(CC(C)(C)CC2=O)N1 (stereo unspecified) as the compound, how does the growth read?
**A.** 68.4%

**Q.** With CC[C@H](Nc1nc(N)nc(C2CC2)c1C#N)c1nc2cccc(NCc3ccc(C(=O)NO)cc3)c2c(=O)n1-c1ccccc1 as the compound, how does the growth read?
**A.** -14% (active)

**Q.** How did the growth turn out when CC(C)N1CCN(c2ccncc2S(=O)(=O)N2CCN(C)CC2)CC1 was run?
**A.** 108%

**Q.** Which growth does the source give for c1ccc(C(CC2=NCCCN2)c2ccccc2)cc1 here?
**A.** 82.6%

**Q.** For Clc1ccc2c(c1)-c1ccccc1C1=NCCN12, which growth is on record?
**A.** 58.6%

**Q.** For O=C(C=P(c1ccccc1)(c1ccccc1)c1ccccc1)CCl, which growth is on record?
**A.** -51.7% (active)

**Q.** COc1cc(/C=C/C(=O)c2ccc(NC(=O)CSc3nnc(-c4ccc(Cl)cc4)n3-c3ccccc3)cc2)cc(OC)c1OC was tested. Which growth did it give?
**A.** 97.9%

**Q.** With OC(c1cc2cc(Cl)ccc2c2cc(C(F)(F)F)ccc12)C1CCCCN1 (stereo unspecified) as the compound, how does the growth read?
**A.** -76.1% (active)

**Q.** With Clc1cc(Br)ccc1-c1ccc(CNCC2CCNCC2)o1 as the compound, how does the growth read?
**A.** 56.3%

**Q.** Which growth does the source give for CN1CCN(Cc2ccc(NC(=O)c3cncc(C#Cc4ncc5cnccn45)c3)cc2C(F)(F)F)CC1 here?
**A.** 11.2%

**Q.** CC1=C(C(=O)Nc2ccc(F)cc2)C(c2ccc(Cl)cc2)C2=C(CC(C)(C)CC2=O)N1 (stereo unspecified) was tested. Which growth did it give?
**A.** 62%

**Q.** CCOC(=O)c1ccc(N(CCC(=O)O)C(C)=O)cc1 was tested. Which growth did it give?
**A.** 96.2%

**Q.** Which growth does the source give for O=c1[nH]c2cc(Cl)c(Cl)cc2o1 here?
**A.** 101%

**Q.** Which growth does the source give for CC(COC(=O)c1ccccc1)N1CC2CCC(C1)O2 (stereo unspecified) here?
**A.** 91.1%

**Q.** With CC[C@H](Nc1nc(C)nc(N)c1C#N)c1nc2cccc(NCc3ccc(C(=O)NO)cc3)c2c(=O)n1-c1ccccc1 as the compound, how does the growth read?
**A.** -1.54% (active)

**Q.** Cc1cc(NC(=O)C2c3ccccc3C(=O)N(CC(C)C)C2c2cccs2)no1 (stereo unspecified) was tested. Which growth did it give?
**A.** -0.868% (active)

**Q.** Clc1ccc2c(c1)-n1cccc1C(c1ccc3ccccc3c1)=NC2 was tested. Which growth did it give?
**A.** 89.6%

**Q.** With CCC1CCc2nc3sc(C(=O)Nc4cccc(F)c4)c(N)c3cc2C1 (stereo unspecified) as the compound, how does the growth read?
**A.** 61.4%

**Q.** How did the growth turn out when CCn1c(CN2CCN(Cc3ccccc3)CC2)nc2cc(NC(=O)c3cccs3)ccc21 was run?
**A.** -72.3% (active)

**Q.** For CCN(CC)CCCNc1cccc2c(C)cc(OC)nc12, which growth is on record?
**A.** 58.4%

**Q.** COc1ccc(-c2cn(-c3cccc(C(=O)/C=C/c4ccc(O)c(OC)c4)c3)c(=O)[nH]2)cc1 was tested. Which growth did it give?
**A.** 22.6%

**Q.** Which growth does the source give for COc1ccc(/C=c2\c(=O)n(-c3ccccc3)c3nn4c(n23)=NNC42CCCCC2)cc1 here?
**A.** 94.1%

**Q.** How did the growth turn out when CCNC(=S)N(Cc1ccccc1)Cc1ccccc1 was run?
**A.** 76.7%

**Q.** How did the growth turn out when CCCCCCCCCCCCCCCc1cc(O)ccc1[N+](=O)[O-] was run?
**A.** 59.9%

**Q.** With COC1=CC(c2ccc[nH]2)=N/C1=C\c1[nH]c(C)c(C(=O)CCCCCCCCC(=O)O[C@H]2CC[C@H]3C4CCc5cc(O)ccc5C4CC[C@]23C)c1C (stereo partly specified) as the compound, how does the growth read?
**A.** -14.6% (active)

**Q.** How did the growth turn out when CCc1oc2ccccc2c1C(=O)c1cc(I)c(O)c(I)c1 was run?
**A.** 53.2%

**Q.** How did the growth turn out when Cc1ccc(N=CNN=C(N)N)cc1 was run?
**A.** 109%

**Q.** How did the growth turn out when CCCCN(CCCC)CCCN=c1nc2c(c(N)n1-c1ccccc1)c(=S)n(-c1ccccc1)c(=S)n2-c1ccccc1 was run?
**A.** -66.9% (active)

**Q.** Which growth does the source give for [Ag].[Ag].[NH-]S(=O)(=O)c1ccc(N=Nc2cc(N=Nc3ccc(S([NH-])(=O)=O)cc3)c3c(NC(=O)C(Cl)Cl)cccc3c2OC(=O)C(Cl)Cl)cc1.[c-]1nccs1.[c-]1nccs1 here?
**A.** 60.7%

**Q.** COc1cc(NCCCCC(C)N)c2nccc(C)c2c1 (stereo unspecified) was tested. Which growth did it give?
**A.** 46.5%

**Q.** COC(=O)C(C)NC1=C(Cl)C(=O)C(NC(C)C(=O)OC)=C(Cl)C1=O (stereo unspecified) was tested. Which growth did it give?
**A.** 101%

**Q.** For COc1cc2nccc(Oc3ccc(NC(=O)C4(C(=O)Nc5ccc(F)cc5)CC4)cc3)c2cc1OC(=O)c1ccc(N)cc1, which growth is on record?
**A.** -13.3% (active)

**Q.** For O=C(NO)c1ccc(NCc2csc3ccccc23)cc1, which growth is on record?
**A.** 71.7%

**Q.** COc1ccc2[nH]c(O)c(/C=c3/ccc4c(c3)N=C(c3ccc(F)cc3)N=4)c2c1 was tested. Which growth did it give?
**A.** 4.86% (active)

**Q.** Which growth does the source give for CCN(CC)CCCC(C)N/C(c1cccc(OC)c1)=c1\c(=O)[nH]n(-c2c3ccccc3nc3ccccc23)c(=O)\c1=C(/NC(C)CCCN(CC)CC)c1cccc(OC)c1 (stereo unspecified) here?
**A.** -70% (active)

What follows are compounds tested on NCI-H522 lung in the same assay as above. Details: 10 µM unless noted.

**Q.** For COc1ccc(/C(=C\c2cc(OC)c(OC)c(OC)c2)C(=O)N2CCNCC2)cc1, which growth is on record?
**A.** 79.1%

**Q.** How did the growth turn out when O=c1c2sc3ncc(Cl)cc3c2nnn1-c1cccc(Cl)c1 was run?
**A.** 82%

**Q.** Which growth does the source give for F here?
**A.** 56.8% [6.87 mM]

**Q.** With CC1=C(C(=O)Nc2ccc(F)cc2)C(c2ccc(C)cc2)C2=C(CC(C)(C)CC2=O)N1 (stereo unspecified) as the compound, how does the growth read?
**A.** 91.2%

**Q.** CC[C@H](Nc1nc(N)nc(C2CC2)c1C#N)c1nc2cccc(NCc3ccc(C(=O)NO)cc3)c2c(=O)n1-c1ccccc1 was tested. Which growth did it give?
**A.** -29.6% (active)

**Q.** For CC(C)N1CCN(c2ccncc2S(=O)(=O)N2CCN(C)CC2)CC1, which growth is on record?
**A.** 92.7%

**Q.** Which growth does the source give for c1ccc(C(CC2=NCCCN2)c2ccccc2)cc1 here?
**A.** 90.9%

**Q.** For Clc1ccc2c(c1)-c1ccccc1C1=NCCN12, which growth is on record?
**A.** 23.2%

**Q.** For O=C(C=P(c1ccccc1)(c1ccccc1)c1ccccc1)CCl, which growth is on record?
**A.** -77.7% (active)

**Q.** For COc1cc(/C=C/C(=O)c2ccc(NC(=O)CSc3nnc(-c4ccc(Cl)cc4)n3-c3ccccc3)cc2)cc(OC)c1OC, which growth is on record?
**A.** 63.8%

**Q.** Which growth does the source give for OC(c1cc2cc(Cl)ccc2c2cc(C(F)(F)F)ccc12)C1CCCCN1 (stereo unspecified) here?
**A.** -89.6% (active)

**Q.** How did the growth turn out when Clc1cc(Br)ccc1-c1ccc(CNCC2CCNCC2)o1 was run?
**A.** 55.3%

**Q.** Which growth does the source give for CN1CCN(Cc2ccc(NC(=O)c3cncc(C#Cc4ncc5cnccn45)c3)cc2C(F)(F)F)CC1 here?
**A.** 58.3%

**Q.** CC1=C(C(=O)Nc2ccc(F)cc2)C(c2ccc(Cl)cc2)C2=C(CC(C)(C)CC2=O)N1 (stereo unspecified) was tested. Which growth did it give?
**A.** 82.4%

**Q.** CCOC(=O)c1ccc(N(CCC(=O)O)C(C)=O)cc1 was tested. Which growth did it give?
**A.** 95%

**Q.** How did the growth turn out when O=c1[nH]c2cc(Cl)c(Cl)cc2o1 was run?
**A.** 103%

**Q.** Which growth does the source give for CC(COC(=O)c1ccccc1)N1CC2CCC(C1)O2 (stereo unspecified) here?
**A.** 104%

**Q.** CC[C@H](Nc1nc(C)nc(N)c1C#N)c1nc2cccc(NCc3ccc(C(=O)NO)cc3)c2c(=O)n1-c1ccccc1 was tested. Which growth did it give?
**A.** -36.4% (active)

**Q.** Which growth does the source give for Cc1cc(NC(=O)C2c3ccccc3C(=O)N(CC(C)C)C2c2cccs2)no1 (stereo unspecified) here?
**A.** -66.5% (active)

**Q.** For Clc1ccc2c(c1)-n1cccc1C(c1ccc3ccccc3c1)=NC2, which growth is on record?
**A.** 41.3%

**Q.** CCC1CCc2nc3sc(C(=O)Nc4cccc(F)c4)c(N)c3cc2C1 (stereo unspecified) was tested. Which growth did it give?
**A.** 70.1%

**Q.** Which growth does the source give for CCn1c(CN2CCN(Cc3ccccc3)CC2)nc2cc(NC(=O)c3cccs3)ccc21 here?
**A.** -64.4% (active)

**Q.** How did the growth turn out when CCN(CC)CCCNc1cccc2c(C)cc(OC)nc12 was run?
**A.** 87.5%

**Q.** COc1ccc(-c2cn(-c3cccc(C(=O)/C=C/c4ccc(O)c(OC)c4)c3)c(=O)[nH]2)cc1 was tested. Which growth did it give?
**A.** -4.38% (active)

**Q.** How did the growth turn out when COc1ccc(/C=c2\c(=O)n(-c3ccccc3)c3nn4c(n23)=NNC42CCCCC2)cc1 was run?
**A.** 90.3%

**Q.** Which growth does the source give for CCNC(=S)N(Cc1ccccc1)Cc1ccccc1 here?
**A.** 88.1%

**Q.** With CCCCCCCCCCCCCCCc1cc(O)ccc1[N+](=O)[O-] as the compound, how does the growth read?
**A.** 28%

**Q.** With COC1=CC(c2ccc[nH]2)=N/C1=C\c1[nH]c(C)c(C(=O)CCCCCCCCC(=O)O[C@H]2CC[C@H]3C4CCc5cc(O)ccc5C4CC[C@]23C)c1C (stereo partly specified) as the compound, how does the growth read?
**A.** 15%

**Q.** With CCc1oc2ccccc2c1C(=O)c1cc(I)c(O)c(I)c1 as the compound, how does the growth read?
**A.** 30%

**Q.** How did the growth turn out when Cc1ccc(N=CNN=C(N)N)cc1 was run?
**A.** 95.4%

**Q.** With CCCCN(CCCC)CCCN=c1nc2c(c(N)n1-c1ccccc1)c(=S)n(-c1ccccc1)c(=S)n2-c1ccccc1 as the compound, how does the growth read?
**A.** -54.8% (active)

**Q.** [Ag].[Ag].[NH-]S(=O)(=O)c1ccc(N=Nc2cc(N=Nc3ccc(S([NH-])(=O)=O)cc3)c3c(NC(=O)C(Cl)Cl)cccc3c2OC(=O)C(Cl)Cl)cc1.[c-]1nccs1.[c-]1nccs1 was tested. Which growth did it give?
**A.** -86.4% (active)

**Q.** Which growth does the source give for COc1cc(NCCCCC(C)N)c2nccc(C)c2c1 (stereo unspecified) here?
**A.** 90.7%

**Q.** For COC(=O)C(C)NC1=C(Cl)C(=O)C(NC(C)C(=O)OC)=C(Cl)C1=O (stereo unspecified), which growth is on record?
**A.** 78.2%

**Q.** How did the growth turn out when COc1cc2nccc(Oc3ccc(NC(=O)C4(C(=O)Nc5ccc(F)cc5)CC4)cc3)c2cc1OC(=O)c1ccc(N)cc1 was run?
**A.** 21.4%

**Q.** Which growth does the source give for O=C(NO)c1ccc(NCc2csc3ccccc23)cc1 here?
**A.** 33.1%

**Q.** With COc1ccc2[nH]c(O)c(/C=c3/ccc4c(c3)N=C(c3ccc(F)cc3)N=4)c2c1 as the compound, how does the growth read?
**A.** 81%

**Q.** For CCN(CC)CCCC(C)N/C(c1cccc(OC)c1)=c1\c(=O)[nH]n(-c2c3ccccc3nc3ccccc23)c(=O)\c1=C(/NC(C)CCCN(CC)CC)c1cccc(OC)c1 (stereo unspecified), which growth is on record?
**A.** -85.6% (active)
